CF NFkB block: inhibitors of PAF-induced NF-kB signaling, primary screen, cell-based, GFP fluorescence, uHTS. AID 588850, 2011. KKLEB NF-kB-GFP reporter, GFP fluorescence overnight. inhibition, % at 5 µM. 360,000 tested, 0.86% active;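 active = at least 50% inhibition at 5 µM, scaled per plate between neutral and stimulator controls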;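 also: PAF is a Pseudomonas aeruginosa culture filtrate used as stimulus; plate controls were PAF-stimulated DMSO wells for no effect and unstimulated DMSO wells for full effect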
KKLEB tox: cytotoxicity in KKLEB CF airway cells, primary screen, cytotoxicity control for CF NF-kB inhibitor project, cell-based, uHTS, fluorescence assay plates. KKLEB CF airway cells viability, ATPlite luminescence, overnight; stronger effect = lower value; cells stimulated with P. aeruginosa culture filtrate. activity change (cytotoxicity), % at 5 µM. 360,000 tested, 0.36% active. AID 602141, 2011;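 active = corrected activity change at or below -50% at 5 µM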
Peg3 prom inh-1: Peg3 promoter-driven luciferase inhibitors, primary screen, cell-based, HeLa, luciferase luminescence. HeLa PEG-Prom luciferase reporter, overnight. inhibition, % at 20 µM. 360,000 tested, 1.7% active. AID 588405, 2011;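 active = inhibition of at least 50% at 20 µM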
HIF-2a inh: HIF-2a reporter inhibitors, primary screen, luminescence, 786-0 RCC cells | AID 624352, 2012 | 360,000 tested, 0.72% active | inhibition, % at 18.8 µM | 786-0 RCC cells HIF-2a reporter, luciferase luminescence, overnight;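 active = inhibition of the luminescence signal of 40% or more relative to plate controls, in a single-dose primary screen at 18.75 µM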
TWEAK Fn14 block: inhibitors of TWEAK-Fn14 signaling, primary screen, luciferase reporter cells, uHTS | TWEAK-stimulated Fn14 reporter cells, luciferase luminescence, 8 h | inhibition, % at 10 µM | 360,000 tested, 2% active; in the data active = inhibition above about 50%
TROY NFkB inh: inhibitors of TROY-driven NF-kB signaling, primary screen, Q293 LMP1-TROYcd cells, NF-kB luciferase, uHTS | Q293 LMP1-TROYcd NF-kB luciferase reporter, 4 h | inhibition, % at 10 µM | 360,000 tested, 0.98% active | AID 1347056, 2019;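 active = compounds whose plate-normalised and pattern-corrected inhibition of the luciferase reporter signal at the single screening dose is 50% or more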
Peg3 prom inh-2: Peg3 promoter reporter inhibitors, retest, confirmation, cell-based, HeLa, luciferase reporter, single concentration | 1,300 tested, 84% active | inhibition, % at 20 µM | shares compounds with Peg3 prom inh-1 | HeLa PEG-Prom luciferase reporter, luminescence, overnight | AID 602417, 2012;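 active = at 20 µM dose, 40% or more inhibition averaged across four replicates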
CF NFkB conf: inhibitors of PAF-induced NF-kB signaling, retest, confirmation, cell-based, GFP fluorescence, single concentration. inhibition, % at 5 µM. 1,300 tested, 64% active. KKLEB CF airway cells, overnight. shares compounds with CF NFkB block; in the data active = inhibition above about 40%;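 also: stimulus PAF is a Pseudomonas aeruginosa filtrate and not platelet activating factor; plate controls were DMSO wells with stimulus for no effect and unstimulated DMSO wells for full effect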
Mdm2 MdmX conf: retested Mdm2-MdmX interaction blockers, confirmation, cell-based, luminescence, single concentration, set 2; shares compounds with HIF-2a inh; SaOS-2 split-luciferase Mdm2/MdmX complementation; inhibition, % at 8 µM; 740 tested, 99% active; AID 504601, 2011;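 active = mean inhibition of the luminescence signal across two replicates at or above 26 percent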
HIF-2a inh conf: HIF-2a reporter inhibitor retest, confirmation, luminescence, 786-0 RCC cells; shares compounds with HIF-2a inh; HIF-2a luciferase reporter luminescence, overnight; 1,800 tested, 56% active; inhibition, % at 18.8 µM;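 active = mean inhibition across four replicates of at least 40 percent at the single tested concentration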
HIF-1a cs: HIF-1a luciferase reporter signal reduction – MiaPaCa-2 cells, single concentration, counter-screen for HIF-2a inhibitor project, confirmation; shares compounds with HIF-2a inh; MiaPaCa-2 HIF-1a luciferase reporter, desferoxamine, overnight; inhibition, % at 18.8 µM; 1,800 tested, 72% active;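 active = mean inhibition of the reporter signal across four replicates at the single tested dose of 50% or more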
* = called active by the depositor; / = not tested or not shown. Hits are enriched below; roughly 4% of the tested compounds scored in any of these assays.

SMILES	CF NFkB block	KKLEB tox	Peg3 prom inh-1	HIF-2a inh	TWEAK Fn14 block	TROY NFkB inh	Peg3 prom inh-2	CF NFkB conf	others
COc1cccc(CN(C)C(=O)C(CCSC)NS(=O)(=O)c2ccc3c(c2)OCCO3)c1OC (stereo not given)	73.8*	14.8	55.9*	6.7	-4.0	16.6	62.2*	79.0*
O=C(NCc1ccccc1)C1(CC2CC(c3ccccc3)=NO2)CCNCC1 (stereo not given)	-9.1	-8.3	-15.8	-2.8	-17.3	-24.8	/	/
CC1CN(S(=O)(=O)c2ccc(CN3C(=O)c4cccnc4C3=O)s2)c2ccccc2O1 (stereo not given)	-10.2	-7.5	-3.7	14.6	-17.6	26.8	/	/
CCN(CC)S(=O)(=O)c1ccc2[nH]cc(C(=O)NCCN3CCCCCC3)c(=O)c2c1	-8.3	-8.1	3.8	-9.1	17.1	-49.9	/	/
COC(=O)Cc1[nH]n(-c2nc3ccccc3s2)c(=O)c1C(C)=Nc1ccc(C)cc1	4.2	7.6	90.6*	87.0*	91.2*	81.8*	93.8*	/	HIF-2a inh conf=92.2*;HIF-1a cs=102.0*
CC(C)(C)C(=O)Nc1cc2nn(-c3ccccc3)nc2cc1Cl	3.3	-93.9*	62.4*	75.0*	108.2*	90.7*	85.9*	/	HIF-2a inh conf=91.0*;HIF-1a cs=94.6*
O=C(/C=C/c1cc(Br)ccc1O)c1ccco1	93.8*	-1.5	106.6*	93.7*	62.3*	32.9	99.2*	/	HIF-2a inh conf=46.3*;HIF-1a cs=102.3*
CN(C)S(=O)(=O)c1cccc(NC(=O)CSc2nc3c(cc2C#N)C(=O)CC(C)(C)C3)c1	57.8*	-20.5	59.6*	-12.4	36.8	38.6	59.7*	34.9
CCCCN1C[C@H](C)[C@@H](CC(=O)NC)C1=O	-23.7	5.6	-4.5	4.5	-5.4	-12.8	/	/
C/C(=N\OCc1cccc(C(=O)O)c1)c1ccc(Cl)cc1	-14.0	4.3	55.3*	73.4*	-4.4	-72.7	35.9	/	HIF-2a inh conf=79.0*;HIF-1a cs=-104.2
Cc1cccc(-n2ncc3c(N(C)C4CCCCC4)ncnc32)c1	9.1	-54.3*	75.2*	65.5*	101.9*	87.6*	81.9*	/	HIF-2a inh conf=81.3*;HIF-1a cs=100.8*
O=C(Nc1ccccc1Cl)c1ccc2c(=O)n3c(nc2c1)CCC3	-12.8	-4.7	-244.0	-224.1	24.1	-8.5	/	/
N#CC(C#N)=C1C=CC=CN1/C(=C\c1ccco1)C(=O)c1ccc(Br)cc1	79.4*	-45.5	110.5*	92.4*	92.1*	77.7*	97.6*	24.2	HIF-2a inh conf=97.7*;HIF-1a cs=104.8*
FC(F)Sc1ccc(NC(=S)NC(c2ccccc2)c2ccccc2)cc1	50.7*	-45.2	52.8*	-11.4	54.0*	52.1*	95.2*	57.0*
O=C(c1cccs1)N1CCC(c2nc3c(nnn3Cc3c(Cl)cccc3Cl)c(=O)[nH]2)CC1	5.2	7.0	20.5	34.0	37.5	1.6	/	/
CCN1CCN(c2cc(-c3ccccc3)nc3cc(-c4cccc(F)c4)nn23)CC1	17.8	-6.1	11.3	-68.3	28.8	6.4	/	/
COc1ccc(OCC(=O)NC2CCSc3ccccc32)cc1 (stereo not given)	-5.9	6.7	-9.3	-15.8	-19.1	-14.1	/	/
CON/C=N/C(=S)Nc1ncc(C(F)(F)F)cc1Cl	-19.6	19.2	4.9	0.8	-11.3	-13.3	/	/
CC1=CC2C(C(O)CC3(C)C2CC(C)C32OCOC23COCO3)C2(C)C/C(=C\O)C(=O)C=C12 (stereo not given)	95.7*	-95.2*	101.5*	95.1*	108.6*	83.4*	96.7*	/	HIF-2a inh conf=52.5*;HIF-1a cs=107.8*
O=[N+]([O-])c1ccc(/C=N/NS(=O)(=O)c2ccc(Cl)cc2)o1	3.8	8.7	16.7	7.2	6.7	-5.5	/	/
Nc1[nH]c(C(=O)c2ccccc2)c(-c2ccncc2)c1C(=O)NCCc1c[nH]c2ccccc12	/	/	/	4.2	24.7	17.4	/	/
Cc1cccc(CN2C(=O)/C(=C\c3ccc(C(=O)NCCN4CCOCC4)cc3)Sc3ccccc32)c1	81.6*	5.1	91.7*	9.5	40.9	62.1*	91.6*	-15.7
COc1ccc(-n2nc(C(=O)NCC(=O)Nc3cc(OC)c(OC)c(OC)c3)c3ccccc3c2=O)cc1OC	83.0*	-26.1	54.7*	5.7	0.5	3.6	44.2*	90.4*
COc1ccccc1CN(C)C(=O)c1cc(-c2cc(OC)c(OC)c(OC)c2)nc2ccccc12	73.8*	-32.2	53.2*	-1.7	27.2	-7.3	55.8*	9.5
COc1ccccc1N1CCN(C2CCCN(C(=O)CCn3cncn3)C2)CC1 (stereo not given)	13.9	-17.9	10.4	5.7	-13.3	-6.1	/	/
CN(C(=O)COC(=O)C1CSC2(C)CCC(=O)N12)c1ccccc1 (stereo not given)	-13.7	12.6	4.3	-3.7	-8.4	1.9	/	/
COc1ccc(-c2cc(C(F)(F)F)n3nc(C(=O)Nc4cc(C)on4)cc3n2)cc1OC	16.4	-13.5	20.6	12.0	13.7	10.7	/	/
Cc1ccccc1Nc1n[nH]c(=S)s1	17.3	4.8	-12.2	-40.4	-10.2	-5.5	/	/
O=C(Nc1ccccc1)c1nc[nH]c1C(=O)NCCCCNC(=O)c1[nH]cnc1C(=O)Nc1ccccc1	53.7*	-13.1	59.8*	4.3	35.1	-3.2	55.8*	58.8*
c1cc2c(cc1C1=NNC(=NC3CC3)SC1)OCCO2	-3.2	-32.2	92.8*	85.8*	104.0*	88.6*	90.9*	/	Mdm2 MdmX conf=95.2*;HIF-2a inh conf=93.7*;HIF-1a cs=96.9*
